Data as given in PubChem BioAssay (Tox21).
A number with no mark means an inactive call. The source made the active and inactive calls. The call rests on the fitted dose curve; in most records, active means well fitted curve in the direction sought with a large enough effect in the repeat runs; inconclusive means weak or mixed curves; inactive means flat fitted curve, though single readings scatter.
On the % scale 0 is the no-effect control and ±100 the full control effect.

Assay: qHTS assay to test for compound auto fluorescence at 590 nm (red) in HEK293 cell free culture (AID 720683)
Conditions: cell-free medium autofluorescence, Ex540/Em590 red; series mostly up to 91.3 µM
Text: U.S. Tox21 Program National Center for Advancing Translational Sciences [NCATS] NIH Chemical Genomics Center [NCGC] U.S. Environmental Protection Agency [EPA] National Institutes of Environmental Health Sciences [NIEHS] National Toxicology Program [NTP] U.S. Food and Drug Administration [FDA] Tox21 Assay Overview: Compound auto fluorescence often interferes with screening of the compound library against various biological targets and signaling pathways. Some of these compounds may have fluorophoric properties. Such properties may interfere with the assay outputs resulting in false positives and/or negatives. To decrease such complications and ensure the compound activities are relevant in terms of biological response, the Tox21 10K compound library was screened for auto fluorescence. From the fluorophores used as reporter signals in our screening assays, the auto fluorescence equivalencies of compounds against three fluorophores have been evaluated: Triamterene, Fluorescein and Rose Bengal sodium for blue, green and red fluorescence, respectively. The fluorescence intensities were measured using Excitation/Emission wavelengths at 405/460nm, 485/535nm and 540/590nm for blue, green and red labels, respectively. This assay includes the red fluorescence data.
Tox21 Assay Protocol Summary: 5 uL of culture medium (DMEM containing 10% FBS) per well was dispensed into black wall/clear bottom 1536-well plates using a Multidrop Combi Dispenser (ThermoFisher Scientific, Waltham, MA). After 23 nL compound or DMSO vehicle was transferred into assay plate by a pintool work station (Kalypsys, San Diego, CA), fluorescence intensities in the assay plates were measured by an Envision (PerkinElmer, Shelton, CT) plate reader using three labels for measuring blue, green and red fluorescence at […] 460, 535 and 590nm respectively.
In the case of `Cc1ncc(CO)c(CN)c1O`, the outcome was “inactive”. In the case of `CCCCC(=O)O[C@]1(C(=O)CO)[C@H](C)C[C@H]2[C@@H]3CCC4=CC(=O)C=C[C@]4(C)[C@@]3(F)[C@@H](O)C[C@@]21C`, the outcome was “inactive”. In the case of `CC(=O)N[C@@H](CC(C)C)C(=O)O`, the outcome was “inactive”. In the case of `O=C(C(Cl)Cl)N1CCOC12CCCCC2`, the outcome was “inactive”. In the case of `CCCCOc1cc(C(=O)NCCN(CC)CC)c2ccccc2n1`, the fluorescence, % of fluorescent control was -0.187% [at 18.6 µM]. Work on `CCCCc1ccc2nc(NC(=O)OC)[nH]c2c1` yielded a fluorescence, % of fluorescent control of 0.113% [at 18.6 µM]. For `CCc1nnc(NS(=O)(=O)c2ccc(N)cc2)s1`, the outcome was “inactive”. In the case of `CC(C)(CO)[C@@H](O)C(=O)NCCC(=O)O`, the outcome was “inactive”. With `Cc1c(C(=O)NCCO)[n+](=O)c2ccccc2n1[O-]` the outcome was “inactive”. For `OCCN(CCO)CCN(CCO)CCO`, the outcome was “inactive”. With `CCOC(=O)NCCC[Si](OCC)(OCC)OCC` the outcome was “inactive”. With `O=c1[nH]c(=O)n([C@H]2C[C@H](O)[C@@H](CO)O2)cc1C(F)(F)F` the outcome was “inactive”. For `FC(F)(F)C(Cl)(Cl)Cl`, the outcome was “inactive”. For `CC(=O)N(CC(O)CN(C(C)=O)c1c(I)c(C(=O)NCC(O)CO)c(I)c(C(=O)NCC(O)CO)c1I)c1c(I)c(C(=O)NCC(O)CO)c(I)c(C(=O)NCC(O)CO)c1I` (stereo not given), the fluorescence, % of fluorescent control was -0.132% [at 18.6 µM]. With `Oc1ccccc1F` the outcome was “inactive”. With `CN(CC1(C)CCCO1)S(=O)(=O)c1ccc(Cl)c(S(N)(=O)=O)c1` (stereo not given) the outcome was “inactive”. With `NCCCN1CCN(CCCN)CC1` the outcome was “inactive”. With `C[C@@H](N)C(=O)O` the outcome was “inactive”. In the case of `CCCc1c2oc(C(=O)O)cc(=O)c2cc2c(=O)cc(C(=O)O)n(CC)c12`, the outcome was “inactive”. In the case of `CN1C(=O)CC(c2ccccc2)C1=O` (stereo not given), the outcome was “inactive”. In the case of `CC(C)(C)c1ccc(OC(=O)c2ccccc2O)cc1`, the outcome was “inactive”. With `NC1=NCC2c3ccccc3Cc3ccccc3N12` (stereo not given) the outcome was “inactive”. With `COc1ccc(Nc2ccc(OC)cc2)cc1` the outcome was “inactive”. With `COc1ccc(S(=O)(=O)Nc2nnc(CC(C)C)s2)cc1` the outcome was “inactive”. In the case of `CCC(=O)O[C@]1(C(=O)SCF)[C@H](C)C[C@H]2[C@@H]3C[C@H](F)C4=CC(=O)C=C[C@]4(C)[C@@]3(F)[C@@H](O)C[C@@]21C`, the fluorescence, % of fluorescent control was -0.193% [at 18.6 µM]. For `CC1=C(O)C(=O)OC1C` (stereo not given), the outcome was “inactive”. Work on `CCCNC(C)C(=O)Nc1c(C)csc1C(=O)OC` (stereo not given) yielded a fluorescence, % of fluorescent control of 0.0164% [at 18.6 µM]. With `O=C1CCC(C2CCCCC2)CC1` the outcome was “inactive”. In the case of `C=CC(C)(O)CC/C=C(\C)CCC=C(C)C` (stereo not given), the outcome was “inactive”. For `CC(C)OC(C)C`, the outcome was “inactive”. In the case of `CCCCNC(=S)NCCCC`, the outcome was “inactive”. In the case of `Cc1c(-c2ccccc2)oc2c(C(=O)OCCN3CCCCC3)cccc2c1=O`, the fluorescence, % of fluorescent control was -0.0474% [at 18.6 µM]. In the case of `CC/C=C\CCOC(=O)C(C)C`, the outcome was “inactive”. For `CNCCC(Oc1ccccc1OC)c1ccccc1` (stereo not given), the outcome was “inactive”. With `COC(=O)c1ccc(OC)cc1` the outcome was “inactive”. For `COc1cc(N)c(Cl)cc1C(=O)NC1CCN(Cc2ccccc2)CC1`, the fluorescence, % of fluorescent control was 0.0929% [at 18.6 µM]. In the case of `CCCNC(C)(C)COC(=O)c1ccccc1`, the outcome was “inactive”. For `CC1=C2[C@H](/C=C(\C)C(=O)O)CC[C@@H](C)[C@H]2CC1`, the outcome was “inactive”. With `Cc1ccc(C=O)s1` the outcome was “inactive”. In the case of `CCOC(=O)COc1ccc2c(c1)CC(NCC(O)c1cccc(Cl)c1)CC2` (stereo not given), the outcome was “inactive”.
